Out of some 310,000 compounds screened, about 1,700 (0.55%) were called active. What follows is part of a selection rich in actives, with near analogues and random picks from the rest. Unmarked numbers belong to inactive results. Cut-off read from the data, not from the text of the source: active = inhibition above about 50%; inactive = the rest.

For 92 molecules, inhibition results are on record in PubChem BioAssay AID743445 (Broad Institute, 2014).

Sequence of Histone-lysine N-methyltransferase NSD2 (Homo sapiens) (O96028 whole entry, looked up): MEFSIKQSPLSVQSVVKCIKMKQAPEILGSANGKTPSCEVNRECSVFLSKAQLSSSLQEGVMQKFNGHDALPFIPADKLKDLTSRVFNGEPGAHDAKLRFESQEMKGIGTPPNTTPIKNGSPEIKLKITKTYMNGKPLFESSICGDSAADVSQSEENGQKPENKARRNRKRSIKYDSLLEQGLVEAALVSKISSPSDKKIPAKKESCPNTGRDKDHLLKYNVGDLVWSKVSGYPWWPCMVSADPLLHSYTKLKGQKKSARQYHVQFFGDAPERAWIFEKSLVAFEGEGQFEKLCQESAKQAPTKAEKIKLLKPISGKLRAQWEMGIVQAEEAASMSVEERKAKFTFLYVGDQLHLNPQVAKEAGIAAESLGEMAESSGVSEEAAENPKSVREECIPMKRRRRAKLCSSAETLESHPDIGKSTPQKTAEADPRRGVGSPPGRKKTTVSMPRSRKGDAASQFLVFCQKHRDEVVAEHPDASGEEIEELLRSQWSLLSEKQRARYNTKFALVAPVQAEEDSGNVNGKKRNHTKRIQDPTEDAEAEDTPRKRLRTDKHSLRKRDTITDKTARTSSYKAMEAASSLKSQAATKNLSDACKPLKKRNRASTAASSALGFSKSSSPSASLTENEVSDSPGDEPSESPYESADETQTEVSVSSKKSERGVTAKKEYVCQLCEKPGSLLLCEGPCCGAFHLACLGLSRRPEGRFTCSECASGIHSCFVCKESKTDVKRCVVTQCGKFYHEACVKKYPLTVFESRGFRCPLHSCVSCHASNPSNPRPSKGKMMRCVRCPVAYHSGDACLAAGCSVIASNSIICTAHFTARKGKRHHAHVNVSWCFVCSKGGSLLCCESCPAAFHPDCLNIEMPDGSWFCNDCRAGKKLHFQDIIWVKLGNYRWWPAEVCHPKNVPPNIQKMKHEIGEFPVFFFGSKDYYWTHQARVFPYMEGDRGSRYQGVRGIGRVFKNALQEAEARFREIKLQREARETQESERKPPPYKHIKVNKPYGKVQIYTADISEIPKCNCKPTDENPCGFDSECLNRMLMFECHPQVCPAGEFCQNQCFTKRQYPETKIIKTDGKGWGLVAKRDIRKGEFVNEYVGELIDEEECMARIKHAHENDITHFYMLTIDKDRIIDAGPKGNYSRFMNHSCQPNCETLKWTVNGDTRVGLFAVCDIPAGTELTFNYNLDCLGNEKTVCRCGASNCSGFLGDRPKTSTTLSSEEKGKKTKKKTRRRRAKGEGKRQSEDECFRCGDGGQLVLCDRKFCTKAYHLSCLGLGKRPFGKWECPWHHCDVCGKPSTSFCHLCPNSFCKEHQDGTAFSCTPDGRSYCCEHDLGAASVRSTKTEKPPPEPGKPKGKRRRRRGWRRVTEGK

The assay addresses Histone-lysine N-methyltransferase NSD2 (Homo sapiens) (UniProt O96028). Briefly: NSD2 histone methyltransferase inhibitors, primary screen, biochemical, AlphaScreen, single concentration, set 2 (AID 743445). The settings on record: NSD2 peptide methylation, 120 min, at 12.5 µM, active compounds read high. (Bead proximity is the source of the signal in Alpha formats.)
Consider `CC(=O)Nc1ccc(-c2ccnc3c2CC(C(=O)NC(C)C)O3)cc1` (configuration not stated), for which the inhibition (usually the drop in the measured response relative to a control, in per cent) was -0.999%.
In the case of `CC(C)(C)CC(=O)Nc1nc(C(N)Cc2ccc(C(F)(F)F)cc2)cs1` (configuration not stated) it was 14%; in that of `O=C1C=CC(=O)N1c1ccc(N2CCCCC2)cc1`, 51.2% (active); in that of `CC(=O)Nc1ccc(S(=O)(=O)Nc2ccc(N3CCCCC3)cc2)cc1`, 11.4%.
For `O=C(CSc1nnc(-c2ccccc2O)o1)NC1CCCCC1`, the inhibition is 55.7% (active).
As to `O=C(/C=C/c1ccc(Cl)cc1Cl)NCc1ccco1`, the inhibition was 57.4% (active).
In the case of `Cc1ccccc1NC(=O)CCOc1ccccc1` it was -2.79%.
In the case of `CC(=O)N1CCCN(C2=Nc3ccccc3Sc3ccccc32)CC1` it was 0.906%; in that of `Oc1ccc2ccccc2c1N=Nc1nccs1`, 34.1%.
As for `O=C(CSc1nnc(-c2cccc(Cl)c2)n1Cc1ccco1)Nc1ccc(OCc2ccccc2)cc1`, the figure is -1.47%; as for `N#Cc1ccc(CSc2nnc3ccccn23)cc1`, -1.73%.
Turning to `COC(=O)c1nc(NC(=O)c2ccc(C(C)(C)C)cc2)n[nH]1`, the inhibition is -1.33%.
Regarding `O=C1Nc2ccccc2OC1CC(=O)N1CCCCCCC1` (configuration not stated), the inhibition was 4.5%.
In the case of `CCOc1cc(/C=C/C(=O)OCC(=O)NCCN2C(=O)CSC2=O)ccc1OCC(C)C` it was 128% (active); in that of `CCN(CC)c1ccc(NC(=O)c2ccc(Cl)nc2)cc1`, 2.22%; in that of `CCOc1cc(NC(=S)NCCCOC)c(OCC)cc1NC(=O)c1ccco1`, 1.89%.
As for `CCOC(=O)c1nnn(-c2nc(OC)nc(N(C)C)n2)c1-c1ccccc1`, the figure is -2.39%.
For `CCN(CC)CCn1c2ccc(Cl)cc2c2nc(C)sc21`, the inhibition was 14.7%.
Regarding `Cc1[nH][nH]c(=O)c1C(c1ccc2c(c1)OCO2)c1c(C)[nH][nH]c1=O`, the inhibition was 84.4% (active).
In the case of `O=C1C(Cl)=C(Oc2ccccc2)C(=O)c2ccccc21`, the inhibition was 101% (active).
Take `COC(=O)c1c(-c2cccs2)csc1NC(=O)CSc1ncnc2sc(C)c(C)c12`: the inhibition is -3.04%.
For `COc1ccc(/C=N/Nc2cc(N3CCOCC3)nc(C)n2)c(OC)c1`, the inhibition was 7.29%.
`O=C(Nc1cccnc1Cl)c1cc(-c2cccc(Cl)c2)on1`: the inhibition was -7.36%.
Turning to `COc1ccc(CCNC(=O)CSc2nc3c([nH]2)c(=O)n(C)c(=O)n3C)cc1`, the inhibition was -8.19%.
In the case of `C=CCc1cccc2cc(C(=O)Nc3ccc(NC(C)=O)cc3)c(=O)oc12`, the inhibition was 52.4% (active).
As for `S=C(NCc1ccc2c(c1)OCO2)NCc1ccco1`, the figure is 4.85%.
In the case of `Cc1coc2c(O)cc3c(c12)OC1(N2CCCCC2)C(=O)NCCCC31` (configuration not stated) it was 75.1% (active).
As for `O=C(Cc1cccs1)Nc1nnc(C2CC2)s1`, the figure is 3.72%; as for `CC(C)NC(=O)C1(C)CCCCCN1C(=O)c1ccc(-c2ccccc2)cc1` (configuration not stated), -1.44%.
For the molecule `Cc1nc2cc(NC(=O)NCc3ccccc3)ccc2o1`, the inhibition was -1.07%.
As to `O=C1C=C(NS(=O)(=O)c2ccccc2)C(=O)c2ccccc21`, the inhibition is 16.2%.
As for `C=CCc1cccc2cc(C(=O)OCC)c(=O)oc12`, the figure is 3.09%; as for `COc1ccc(-n2c(COc3ccccc3)nnc2SCC(=O)Nc2ccc3c(c2)OCO3)cc1`, -0.703%.
In the case of `CC(=O)NC(=S)NNC(=O)c1ccc(Br)cc1` it was -3.53%.
As for `CN(C(=O)CCN1C(=O)/C(=C/c2ccccc2F)SC1=S)C1CCS(=O)(=O)C1` (configuration not stated), the inhibition is -1.43%.
As for `COc1ccc(NC(=O)Cn2nnc(C(=O)NCCc3ccc(OC)c(OC)c3)c2N)cc1`, the inhibition is 159% (active).
Consider `CC1(C(=O)Nc2cccc3c2CCCC3)CCN1C(=O)CCc1ccc(Cl)cc1Cl` (configuration not stated), for which the inhibition is -2.57%.
In the case of `CCc1nc2c(OCCOc3ccccc3)cccn2c1N(C=O)Cc1ccc(OC)cc1` it was -1.53%; in that of `c1ccc(CNCc2ccc(CNCc3ccccc3)cc2)cc1`, 1.25%; in that of `O=S(=O)(Nc1ccc(C(O)(C(F)(F)F)C(F)(F)F)cc1)c1ccc(-c2ccccn2)s1`, 11.8%.
Turning to `CCN(CC)S(=O)(=O)c1ccc(N2CCOCC2)c(NC(=O)C(C)Oc2ccc(F)cc2)c1` (configuration not stated), the inhibition is -1.83%.
In the case of `CN(C)C(=O)N1CCN(C(=O)[C@@H](Cc2ccccc2)NC(=O)[C@H]2O[C@@H](n3ccc(N)nc3=O)[C@H](O)[C@@H]2O)CC1`, the inhibition is -3.38%.
As for `CCOC(=O)N1CCC(NC(=O)C(NS(=O)(=O)c2ccc3c(c2)CCN3C(=O)CC)C(C)C)CC1` (configuration not stated), the figure is 17.1%.
As for `CCc1nc2c(OCCOc3ccccc3)cccn2c1N(C)C(=O)c1cccs1`, the figure is -0.996%; as for `CCN(CC)CCOc1ccc2c(c1)C(=NNC(=O)c1ccccn1)c1cc(OCCN(CC)CC)ccc1-2`, 64.6% (active).
In the case of `O=C(C1CCN(S(=O)(=O)c2ccccc2)CC1)N1CCN(C2CCCCC2)CC1` it was 0.491%.
Turning to `COc1ccc(OC)c(-c2csc(NC(=O)COC(=O)C3CC3)n2)c1`, the inhibition was -2.87%.
In the case of `COc1cc(NC(=O)c2cc(-c3ccc(F)cc3OC(C)C)n[nH]2)cc(OC)c1OC`, the inhibition was -1.66%.
Take `O=C(CSc1nnc(COc2ccccc2)n1-c1ccc(Cl)cc1)Nc1ccc2c(c1)OCO2`: the inhibition is -1.07%.
As for `COc1ccc(CN(CCN2CCOCC2)C(=O)c2ccc(C)cc2)cc1OC`, the figure is 6.86%; as for `Cc1ccc(-c2nc(C3CCCN(S(=O)(=O)c4ccc(Br)s4)C3)no2)cc1` (configuration not stated), -7.73%; as for `Cc1nc([N+](=O)[O-])cn1CC(=O)Nc1ccc2c(c1)OCO2`, -1.66%.
With `Cc1ccc(C(=O)C2CCN(CC(=O)NCCC(C)C)CC2)cc1`, the inhibition was -1.14%.
On to `COc1ccc(-n2c(COc3ccc(C)cc3)nnc2SCC(=O)Nc2ccc(Oc3ccccc3)cc2)cc1`, for which the inhibition is 0.031%.
As for `C=CCNC(=O)CCCOc1cccc(C)c1`, the figure is -2.74%; as for `Cc1ccccc1-n1nc(C)c2c1N=C1C(Cl)=CC(Cl)=CN1C2c1ccc(C(=O)O)cc1` (configuration not stated), 51.3% (active).
Consider `Cc1cc(=O)[nH]c(N/N=C/c2ccc3c(c2)OCCO3)n1`, for which the inhibition was -3.07%.
As for `COC(=O)CCCCC1=CCC2C(=O)C=C(O)C2C1` (configuration not stated), the figure is 62.2% (active); as for `Cc1nc2c(OCc3cccc(Cl)c3)cccn2c1N(C)CC1CC1`, 1.55%; as for `Cc1ccccc1NC(=O)COC(=O)c1ccc(Sc2ncn[nH]2)c([N+](=O)[O-])c1`, -0.523%.
Turning to `Cc1nn(-c2ccccc2)c(Cl)c1/C=C/C(=O)c1ccc(O)cc1`, the inhibition is -0.695%.
In the case of `COC(=O)[C@H](Cc1ccccc1)NC(=O)Nc1ccc(OC)cc1` it was -1.09%; in that of `Oc1ccc(CNc2ccccc2O)cc1`, 85.7% (active); in that of `CCOC(=O)c1c(C)[nH]c(C)c1S(=O)(=O)N(C)CC(=O)Nc1ccccc1C`, 2.08%.
As for `CC(=O)c1ccc(Nc2nc(C(N)c3ccccc3)cs2)cc1` (configuration not stated), the figure is -2.82%; as for `CCCOc1ccc(F)cc1-c1cc(C(=O)NCc2ccc(F)cc2)[nH]n1`, 19.4%.
In the case of `O=C1Nc2cc(C(=O)N3CCC(N4CCCCC4)CC3)ccc2S/C1=C\c1ccccc1` it was 50.2% (active); in that of `O=C(CSc1nc2c(c(=O)[nH]1)CCCC2)N1CCCCC1`, -1.56%; in that of `Nn1c(SCC(=O)Nc2ccc(S(N)(=O)=O)cc2)nnc1-c1n[nH]c2c1CCC2`, -3.92%.
`COC(=O)[C@H](Cc1ccccc1)NC(=O)Nc1ccc(S(N)(=O)=O)cc1`: the inhibition was 59.7% (active).
In the case of `O=C(CSc1nc2ccccc2s1)NN=Cc1ccc(O)cc1O`, the inhibition is 9.45%.
In the case of `CCOc1ccccc1C(=O)Nc1cccc(C(=O)Nc2cc(C)ccn2)c1` it was 1.28%.
Regarding `Cc1ccc(C(=O)Cn2cc([N+](=O)[O-])nc2C)cc1`, the inhibition is 55.2% (active).
In the case of `COC(=O)CC1CCc2cc(C)cc(C(CC(C)C)NC(=O)[C@H](CC(C)C)NC(=O)OCc3ccccc3)c2O1` (some centres not stated) it was -2.73%; in that of `O=C(CNC(=O)C1COc2ccccc2O1)N/N=C/c1cc(Br)c(O)c(Br)c1` (configuration not stated), 26.9%; in that of `CCOC(=O)c1c(C)[nH]c2c1-c1ccccc1C(=O)C2=O`, 82.9% (active).
Turning to `Cc1ccc(NC(=O)Cc2cccc(F)c2)c(S(=O)(=O)N2CCOCC2)c1`, the inhibition was -1.61%.
In the case of `Cn1c(=O)c2cc(NC(=O)NCCc3cccs3)ccc2n1Cc1cccc(C(F)(F)F)c1` it was 0.114%.
As for `Cc1ccc(S(=O)(=O)N/N=C(\c2ccccc2)C2CC2)cc1`, the figure is -5.26%; as for `COc1cc(C(C)=O)ccc1OC(C)C(=O)Nc1ccc(S(=O)(=O)N2CCCC2)cc1` (configuration not stated), -0.04%; as for `COc1ccc(S(=O)(=O)/N=C2\C=C(NS(=O)(=O)c3ccccc3)C(=O)c3ccccc32)cc1`, 116% (active).
As for `COc1ccc([C@H]2OC(=O)C[C@H]2C(=O)N2CCN(c3ccccc3F)CC2)cc1OC`, the figure is -1.64%.
In the case of `O=C(NCCC1=CCCCC1)C1CCN(S(=O)(=O)c2ccc(Cl)s2)CC1`, the inhibition was -2.83%.
In the case of `CCN(CC)CCCNC(=O)c1cc(-c2cccc(Cl)c2)on1` it was 63.4% (active); in that of `Cc1cc(=O)[nH]c(SCC(=O)Nc2ccc(F)cc2F)n1`, -12.4%; in that of `CCc1nc2ccc(C(=O)NCc3ccc(OC)cc3)cn2c1N(CC)Cc1cccc(Br)c1`, -0.31%.
Turning to `Cc1ccnc(N2CCC(C(=O)NC3CCCCCC3)CC2)n1`, the inhibition is 90.5% (active).
Turning to `C/C(CC(=O)NC(C)(C)C)=N\NC(=O)c1ccco1`, the inhibition is -3.83%.
As for `CC1(Oc2ccc(Cl)cc2)CCN(Cc2csc3ccccc23)C1` (configuration not stated), the figure is -2.85%; as for `O=C(NCc1cccnc1)c1cc(C2CCCN(C(=O)CCCc3ccccc3)C2)on1` (configuration not stated), -1.28%.
As for `COc1ccc(S(=O)(=O)N2CCCC(C(=O)NCCCn3ccnc3)C2)cc1OC` (configuration not stated), the figure is 57.8% (active); as for `Cc1ccc(CSc2nnc(SCC(=O)NN=Cc3cc(Br)ccc3F)s2)cc1`, -1.85%.
